# Reference: PubChem BioAssay
# Active and inactive are the calls of the source.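 The calls were made as follows, unless noted: active = inhibition at or above 50% at 10 µM; inactive = inhibition below 50%.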
# What was measured:
# [1] = inhibitors of TNFa-induced NFkB p65 translocation, primary screen, imaging, HUVEC, MLSMR starter and 10KST1 sets (AID 438;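 active = inhibition above 20% together with a positive visual image hit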;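 also: compound added about 3h40 before a 20 min TNFalpha stimulation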;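 as to inhibition: signal is the nuclear over cytoplasmic p65 intensity ratio per well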); conditions: HUVEC TNFa-induced p65 nuclear translocation; cell count: measured here: nuclei count (cytotoxicity indicator), at 2.08 µM; inhibition: at 2 µM, stronger effect = higher value, 0% TNFa-plus-vehicle, 100% no-TNFa wells
# [2] = reduction of polyQ htt aggregates in cells – imaging, exon1htt(103Q)mCFP cells, high-content imaging, primary screen (AID 483;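 active = visual image review flags a hit and inhibition of aggregation exceeds 20%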;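 also: compound exposure lasted 3 days before fixation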;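 as to nuclei count: percent of the per-plate median nuclei count of sample wells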); conditions: exon1htt(103Q)mCFP cell line, aggregate imaging, at 2 µM; inhibition of aggregation: stronger effect = higher value; nuclei count: measured here: cell count, toxicity
# [3] = endothelial E-selectin expression blockers – imaging, HUVEC, immunofluorescence, MLSMR starter and 10KST1 sets, primary screen (AID 487;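 active = visually confirmed hit in the image check and inhibition above 20%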;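 as to inhibition: signal is fraction of cell area covered by stained E-selectin grains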;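 as to nuclei count: 100% = median nuclei count of all wells on the same plate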); conditions: HUVEC TNFalpha-induced E-selectin immunofluorescence imaging, at 2 µM; inhibition: stronger effect = higher value; nuclei count: measured here: cell number, toxicity
# [4] = molecular target: Voltage-gated potassium channel subunit beta-2 (Rattus norvegicus) (UniProt P62483); assay: inhibitors of rat Kvbeta2 reductase activity – biochemical, NADPH fluorescence, primary screen (AID 622;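 active = fluorescence slope higher than the sample average by over 3 SD, cut at about -0.22 in these data, passing the limit was not always enough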;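 also: slope of raw intensity against log time taken from 70 to 1610 s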); conditions: recombinant KvBeta, 4-cyanobenzaldehyde reduction, at 10 µM, stronger effect = higher value
# Sequence of Voltage-gated potassium channel subunit beta-2 (Rattus norvegicus) (P62483 whole entry, looked up): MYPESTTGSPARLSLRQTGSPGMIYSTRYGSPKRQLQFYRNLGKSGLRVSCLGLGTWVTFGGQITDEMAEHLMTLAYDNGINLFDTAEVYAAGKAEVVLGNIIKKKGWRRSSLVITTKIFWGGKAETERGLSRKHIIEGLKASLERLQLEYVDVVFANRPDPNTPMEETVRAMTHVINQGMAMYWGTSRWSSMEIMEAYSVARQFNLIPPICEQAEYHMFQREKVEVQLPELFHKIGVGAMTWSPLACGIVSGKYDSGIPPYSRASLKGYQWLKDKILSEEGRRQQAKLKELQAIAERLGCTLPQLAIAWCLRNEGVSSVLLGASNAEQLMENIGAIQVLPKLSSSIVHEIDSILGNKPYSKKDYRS
# [5] = molecular target: Voltage-gated potassium channel subunit beta-2 (Rattus norvegicus) (UniProt P62483); assay: enhancers of rat Kvbeta2 NADPH turnover – biochemical, NADPH fluorescence, primary screen (AID 623;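 active = NADPH fluorescence slope more negative than the mean of all samples by about 3 SD, 99.7% confidence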;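 also: fluorescence intensity change per second fitted from 20 to 320 s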); conditions: Recombinant KvBeta, NADPH fluorescence decrease slope, 10 min; at 10 µM; stronger effect = lower value
# [6] = molecular target: Alpha-2C adrenergic receptor (Homo sapiens) (UniProt P18825); assay: compounds altering alpha2C-coupled GIRK flux – cell-based, HEK293 alpha2C/GIRK1/2, thallium flux, primary screen (AID 624;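 active = fluorescence slope after compound addition differing from the mean of all screened samples at 99.7% confidence, in either direction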;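 also: slope of fluorescence ratio to pre-addition baseline per second over 15 to 24 s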); conditions: thallium flux BTC fluorescence, at 10 µM, actives lie on both sides
# Sequence of Alpha-2C adrenergic receptor (Homo sapiens) (P18825 whole entry, looked up): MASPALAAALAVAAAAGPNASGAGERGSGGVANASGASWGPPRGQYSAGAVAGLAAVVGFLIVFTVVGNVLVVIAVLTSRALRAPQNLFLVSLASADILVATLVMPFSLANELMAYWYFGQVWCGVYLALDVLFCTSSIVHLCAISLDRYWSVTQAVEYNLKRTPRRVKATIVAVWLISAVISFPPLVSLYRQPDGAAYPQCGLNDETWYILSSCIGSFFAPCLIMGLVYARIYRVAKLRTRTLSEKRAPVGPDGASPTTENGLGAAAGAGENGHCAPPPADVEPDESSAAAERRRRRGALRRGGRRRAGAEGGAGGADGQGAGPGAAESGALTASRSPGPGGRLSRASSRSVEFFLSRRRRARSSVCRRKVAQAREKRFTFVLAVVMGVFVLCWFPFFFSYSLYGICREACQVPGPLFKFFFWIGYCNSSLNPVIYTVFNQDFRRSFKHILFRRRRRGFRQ
# [7] = blockers of RIG-like receptor reporter activation – cell-based, Sendai virus stimulus, luciferase, 10K MLSCN set, TLR/RLR signaling modifier project, primary screen (AID 602276); conditions: HEK293 RL24 IRF3 luciferase reporter, at 10 µM, stronger effect = higher value;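 also: firefly luciferase from ISG56 promoter only with Renilla not read in this screen; 0% = Sendai virus plus DMSO and 100% = medium plus DMSO without virus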
# [8] = TLR3 IRF3 reporter activation blockers – cell-based, poly I:C stimulus, luciferase, 10K MLSCN set, primary screen (AID 602277;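 active = inhibition of the reporter signal at or above 50%; inactive = inhibition below 50%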); conditions: HEK293-TLR3 RL24 IRF3 luciferase reporter, at 10 µM, stronger effect = higher value
Structure (SMILES),cell count [1],inhibition [1],inhibition of aggregation [2],nuclei count [2] [%],inhibition [3],nuclei count [3] [%],fluorescence slope [4],NADPH fluorescence slope [5],slope [6],inhibition [7],inhibition [8]
S=c1[nH]ncn1-c1ccccn1,681,-11% (inactive),-25.8% (inactive),114,-40.7% (inactive),109,-0.41 (inactive),-3.7e-05 (inactive),0.00408 (inactive),1.29% (inactive),8.61% (inactive)
Cn1c(SCC(N)=O)nnc1C1CCN(C(=O)NCc2ccccc2)CC1,325,6.8% (inactive),-6.1% (inactive),99.8,-74.7% (inactive),108,-0.385 (inactive),-5.9e-05 (inactive),0.00348 (inactive),5.51% (inactive),21.8% (inactive)
CCCCNC(=O)C(C#N)c1nc2ccccc2nc1N1CCCC1 (stereo unspecified),289,-6.5% (inactive),22.5% (inactive),78.4,9% (inactive),52.3,-0.235 (inactive),-1.3e-05 (inactive),0.00359 (inactive),16.3% (inactive),14% (inactive)
CC(C)(C)Cc1nc(-c2ccccn2)no1,379,0.8% (inactive),-13.5% (inactive),109,-71.1% (inactive),115,-0.44 (inactive),-2.3e-05 (inactive),0.00439 (inactive),-5.86% (inactive),-18.2% (inactive)
CCCCCSc1nc2c(cnn2-c2ccccc2)c(=O)[nH]1,241,-4.9% (inactive),-3.4% (inactive),100,-35.9% (inactive),125,-0.399 (inactive),-5.4e-05 (inactive),0.00382 (inactive),11.4% (inactive),27.5% (inactive)
CCOC(=O)N1CCN(C(=O)c2ccc3nc4ccsc4c(=O)n3c2)CC1,542,9.1% (inactive),-30.4% (inactive),65.4,12.9% (inactive),95.5,-0.324 (inactive),-1.8e-05 (inactive),0.00717 (inactive),14.6% (inactive),44.2% (inactive)
O=C(NCCCCNC(=O)c1cccnc1)c1cccnc1,514,10.1% (inactive),8.2% (inactive),99.6,-31.4% (inactive),116,-0.64 (inactive),3.6e-05 (inactive),0.00666 (inactive),13.9% (inactive),26.9% (inactive)
CCc1nc(SCc2cc(Cl)ccc2OC)n[nH]1,661,8.7% (inactive),-8.3% (inactive),95.5,-47.4% (inactive),103,-0.36 (inactive),-6.3e-05 (inactive),0.00554 (inactive),-11.3% (inactive),-22.3% (inactive)
COc1ccc(C)cc1NC(=O)CSc1nnnn1Cc1ccccc1,709,-1.6% (inactive),-27.3% (inactive),107,8.3% (inactive),124,-0.528 (inactive),-1.1e-05 (inactive),0.00685 (inactive),-7.12% (inactive),13.4% (inactive)
COc1ccc2c(c1)OC(O)(C(F)F)CC2=O (stereo unspecified),406,1.5% (inactive),5.7% (inactive),91.2,-205% (inactive),96.2,-0.398 (inactive),2.1e-05 (inactive),0.00381 (inactive),6.89% (inactive),28.4% (inactive)
Cc1cccc(-n2ncc3c(NCCCn4ccnc4)ncnc32)c1,604,1.3% (inactive),30.9% (inactive),99.7,-29.8% (inactive),119,-0.45 (inactive),-4.7e-05 (inactive),0.00546 (inactive),-63.1% (inactive),-121% (inactive)
CCn1c(Cc2ccccc2)nnc1SCC(=O)Nc1ccc(N2CCOCC2)c(Cl)c1,427,0.3% (inactive),-13.2% (inactive),108,-56.2% (inactive),168,-0.441 (inactive),-6.7e-06 (inactive),0.00559 (inactive),14% (inactive),5.26% (inactive)
CCOc1ccc2nc(NC(=O)CSc3nnnn3C3CCCCC3)sc2c1,401,1.7% (inactive),-8% (inactive),108,-74.4% (inactive),92.8,-0.393 (inactive),-3.7e-05 (inactive),0.00315 (inactive),-4.95% (inactive),-46.7% (inactive)
CS(=O)(=O)c1ccc2nc(NC(=O)c3cccs3)sc2c1,351,-2.9% (inactive),4.4% (inactive),105,3.9% (inactive),104,-0.487 (inactive),-5.8e-05 (inactive),0.00673 (inactive),-10.7% (inactive),-21.1% (inactive)
CC(C)N(C(=O)N1CCC(c2nc(-c3ccncc3)no2)CC1)C(C)C,653,-7.5% (inactive),8.3% (inactive),102,-95.9% (inactive),106,-0.354 (inactive),-3.3e-05 (inactive),0.00413 (inactive),0.899% (inactive),-5.83% (inactive)
Cc1cc(=O)oc2cc(OCC#N)ccc12,823,-2.9% (inactive),-19.8% (inactive),95.4,-66.4% (inactive),128,-0.521 (inactive),-3.5e-05 (inactive),0.0067 (inactive),8.92% (inactive),27.1% (inactive)
O=C(CSc1nc(-c2ccco2)cc(C(F)(F)F)n1)NCCCn1ccnc1,674,-1.9% (inactive),2.9% (inactive),119,-43.1% (inactive),113,-0.537 (inactive),2.4e-05 (inactive),0.0076 (inactive),-4.59% (inactive),13.6% (inactive)
Cc1ccc(N=C2NC(=O)CS2)c(C)c1,607,7.4% (inactive),22.3% (inactive),95.2,59.4% (active),76.3,-0.47 (inactive),-2.8e-05 (inactive),0.00603 (inactive),2.6% (inactive),21.7% (inactive)
Cc1nc2ccc(S(=O)(=O)NC(C(=O)N3CCCC3)C(C)C)cc2s1 (stereo unspecified),677,1.8% (inactive),-21.4% (inactive),111,-33% (inactive),110,-0.613 (inactive),1.2e-05 (inactive),0.00717 (inactive),12.9% (inactive),13.8% (inactive)
c1ccc(CN2C3=NCCCN3c3ccccc32)cc1,361,-4.7% (inactive),-10.1% (inactive),97.9,-3.7% (inactive),117,-0.601 (inactive),-1.3e-05 (inactive),0.00493 (inactive),11.4% (inactive),22.1% (inactive)
N#Cc1cnc(SCC(=O)c2ccccc2)nc1N,682,-10.7% (inactive),8.2% (inactive),63.1,-20.8% (inactive),120,-0.402 (inactive),-2.9e-05 (inactive),0.00488 (inactive),4.13% (inactive),-24.8% (inactive)
COc1ccc(CN(Cc2cc3cc4c(cc3[nH]c2=O)OCO4)C(=O)NC2CCCCC2)cc1,337,7.6% (inactive),38.7% (inactive),73.1,-75.9% (inactive),99.3,-0.368 (inactive),-5.1e-05 (inactive),0.0053 (inactive),5.31% (inactive),-1.61% (inactive)
O=S(=O)(c1ccc2ccccc2c1)N1CCCCC1,424,2.6% (inactive),7% (inactive),104,20.8% (inactive),104,-0.413 (inactive),-2.4e-06 (inactive),0.00701 (inactive),13.9% (inactive),33.1% (inactive)
COc1ccccc1NC(=O)C1=C(C)Nc2nnnn2C1c1ccccc1OC (stereo unspecified),453,-0.5% (inactive),-7.9% (inactive),90.1,8.8% (inactive),82.2,-0.415 (inactive),7.3e-06 (inactive),0.00379 (inactive),10.5% (inactive),33.5% (inactive)
O=C(c1ccc(Cl)s1)N1CCN(c2nc3ccccc3s2)CC1,721,-17.3% (inactive),-16.4% (inactive),104,-31.6% (inactive),107,-0.392 (inactive),2e-05 (inactive),0.00557 (inactive),8.1% (inactive),6.32% (inactive)
Oc1ccc2ccccc2c1CN1CCN(c2ccccc2F)CC1,564,2.2% (inactive),7.8% (inactive),107,9.5% (inactive),111,-0.574 (inactive),-3.4e-05 (inactive),0.00592 (inactive),9.17% (inactive),26.6% (inactive)
